An excerpt weighted towards active compounds, which were near 19% of everything screened.
TDP1 cell noCPT – qHTS for Inhibitors of human tyrosyl-DNA phosphodiesterase 1 (TDP1): qHTS in cells in absence of CPT. Potency, µM (top dose mostly 46.2 µM), for the others: at the highest dose activity change, negative = growth inhibition, most hits filed as inhibitors. DT40 Tdp1-/- hTDP1 cells, no CPT, ATP luminescence, 48 h. AID 686978, 2013. 15% of 420,000 active; further: potency means the concentration at half of the fitted maximal effect; nearly all actives have a fitted effect of over 55% in size
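Luminescent ATP content (CellTiter-Glo) served as the growth readout. Knockout chicken DT40 cells expressing human TDP1 were exposed to compounds without camptothecin for a minimum 48 hr at 37 °C.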
HT1080 IDH1KD tx – qHTS for induction of synthetic lethality in tumor cells producing 2HG: qHTS for the HT-1080-IDH1KD cell line. HT-1080 IDH1 knockdown viability, ATP luminescence, 48 h. Potency, µM (titrated, usually from 46.1 µM), for the others: top-dose activity, negative = toxicity, actives largely listed as cytotoxic. 2% of 360,000 active;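 further: potency means the concentration at half of the fitted maximal effect; 0% = DMSO wells and -100% = cell-free medium wells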
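After a 2 h attachment period, IDH1KD HT-1080 cells took pin-transferred compound for 48 h at 37 °C; ATP-based luminescence after 10 min room-temperature reagent incubation reported viability.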
TDP1 cell CPT – qHTS for Inhibitors of human tyrosyl-DNA phosphodiesterase 1 (TDP1): qHTS in cells in presence of CPT | chicken DT40 Tdp1-/-;hTDP1 cells + 20 nM CPT, ATP luminescence, 48 h | AID 686979, 2013 | 12% of 420,000 active | Potency, µM (top dose mostly 46.2 µM), for the others: top-dose activity change, negative = growth inhibition, hits mostly inhibitors; further: potency means the concentration at half of the fitted maximal effect; nearly all actives have a fitted effect of over 55% in size
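Chicken DT40 Tdp1-/- cells stably complemented with human TDP1 were seeded at 400 cells/well in medium containing 20 nM camptothecin, exposed to pin-transferred compounds, and grown at 37 °C for at least 48 hr. Viability was read as ATP luminescence.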
IL1B secr inh – qHTS for Inhibitors of Inflammasome Signaling: IL-1-beta AlphaLISA Primary Screen; THP-1 LPS/ATP IL-1B secretion, AlphaLISA, 16 h; stronger effect = lower value; activity change, % at 57.5 µM; 4.7% of 360,000 active; AID 743279, 2014; in the data active means activity change below about -50%; inconclusive means mostly about -30% to -49%
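Secreted IL-1B measured by AlphaLISA bead assay after 16 h compound exposure of THP-1 cells; compounds (final up to 57.5 uM) added 1 h before LPS (250 ng/mL) and ATP (1.25 mM) stimulation; lower signal means less secretion.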
HT1080NT lethal – qHTS for induction of synthetic lethality in tumor cells producing 2HG: qHTS for the HT-1080-NT fibrosarcoma cell line. HT-1080-NT fibrosarcoma viability, CellTiter-Glo ATP luminescence, 48 h. AID 686970, 2013. 1.6% of 360,000 active. Potency, µM (doses to about 46.1 µM), without a hit: at the highest dose activity, negative = less viability, most hits filed as cytotoxic;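 further: NT is the 2HG producing partner of a matched IDH1 knockdown line; potency means the concentration at half of the fitted maximal effect; 0% = DMSO-treated cells and -100% = media-only wells without cells; nearly all actives have a fitted effect of over 55% in size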
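750 cells/well, RPMI + 5% FBS; 2 h settle, compound pin-transfer, 48 h at 37 degrees C. CellTiter-Glo 10 min RT, luminescence. Normalized to DMSO and media-only wells.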
* = called active by the depositor; ? = inconclusive; . = no result given; [ ] = dose if it differs, or a comment. Unless noted, the call rests on the fitted dose curve; in most records, active means well fitted curve in the direction sought with a large enough effect; inconclusive means small, poorly fitted or top-dose-only effect, or another doubt; inactive means no such curve, though single readings can be large; an effect the other way counts as inactive or inconclusive. Unless noted, on the % scale 0 is the no-effect control and ±100 the full control effect.

SMILES	TDP1 cell noCPT	HT1080 IDH1KD tx	TDP1 cell CPT	IL1B secr inh	HT1080NT lethal
CC(C)(C)c1nc(SCC(=O)N2CCCC2)c2ccccc2n1	16µM*	-1%	21µM*	-18	1%
CCCCCCCN(CC)CCCC(O)c1ccc(NS(C)(=O)=O)cc1 (configuration not stated)	-25%	.	?	.	.
Cc1ccc(NC(=S)N(Cc2cccs2)Cc2cc3cccc(C)c3[nH]c2=O)cc1	12µM*	-14%	21µM*	-13	-4%
COc1ccc(CNC(=O)c2cc3ccccn3n2)cc1OC	-11%	.	-23%	.	.
CCc1cc(=O)oc2cc(C)cc(OCC(=O)NCC(O)c3ccccc3)c12 (configuration not stated)	-8%	-2%	-27%	-23	0%
CC(NC(=O)c1ccccc1)C(=O)OCn1nnc2ccccc2c1=O (configuration not stated)	15%	-2%	26µM*	-5	-4%
COC(=O)[C@@]12C[C@@H](CC(=O)NCc3ccccc3)C(=O)N(Cc3ccco3)C1=CCC(C)(C)C2	?	-7%	18µM*	-16	1%
CCOC(=O)N1CCc2c(sc3c2c(=O)n(Cc2ccccc2)c(=O)n3CC(=O)Nc2ccc(C)cc2C)C1	-4%	.	-7%	.	.
Cc1nn(Cc2ccccc2)c2sc(C(=O)N3CCN(Cc4ccc5c(c4)OCO5)CC3)cc12	?	?	16µM*	?	?
Cc1cccc(N2CCN(C(=O)CCC(=O)NNc3nc4ccccc4c4nc(C)nn34)CC2C)c1 (configuration not stated)	23µM*	.	18µM*	.	.
CCN(CC(=O)NCc1ccc(Cl)cc1)C(=O)CSc1cc(C)ccc1C	?	-1%	?	-58*	-14%
CCc1c(C)nc(SCc2nc(-c3ccccc3)no2)[nH]c1=O	?	.	-28%	.	.
CN(c1ccccc1)S(=O)(=O)c1ccc(Cl)c(C(=O)Nc2ccccc2N2CCOCC2)c1	7.3µM*	-18%	8.2µM*	18	0%
CC(C)C[C@H]1CN([C@@H](Cc2ccccc2)CN2CCC[C@@H]2CN2C(=O)C(=O)NC[C@@H]2Cc2ccccc2)C(=O)C(=O)N1CCc1ccccc1	16µM*	?	16µM*	-67*	?
CC1=C(c2ccc(C)cc2)S(=O)(=O)NC1=NCc1ccccc1Cl	21µM*	.	23µM*	.	.
O=C(C1CCCCC1)N1C[C@@H](n2cc(-c3ccc(F)cc3)nn2)[C@H](O)C[C@@H]1c1ccc(Cl)cc1	23µM*	?	18µM*	?	?
N#CCCn1cc(/C=C2\NC(=S)N(c3ccccc3)C2=O)c(-c2ccc(-c3ccccc3)cc2)n1	8.2µM*	-19%	6.5µM*	-8	-13%
COc1ccc(CC2(C)OC(c3ccc(Cl)cc3)=NN2C(C)=O)cc1 (configuration not stated)	?	-21%	?	-20	?
COCCn1c(C2CCCCC2)nc2sc3ccccc3c(=O)c2c1=O	23µM*	3%	?	-13	?
Cc1ccc(S(=O)(=O)NNC(=S)NC(=O)c2ccc([N+](=O)[O-])cc2)cc1	3%	-2%	1%	15	-2%
CSc1ccc(C(=O)N2CCc3c(cnc(C)c3CNC(=O)c3cncs3)C2)cc1	?	.	0%[9.04 µM]	.	.
COc1ccccc1-c1nnc2n1N=C(C(C)(C)C)CS2	-18%	-2%	-27%	0	3%
CCCCNc1c(-c2ccc(OC)c(SC3CCCCC3)c2)nc2cnccn12	?	?	?	-70*	?
COc1ccc(S(=O)(=O)/N=C2/C=CC(=O)C(C)=C2C)cc1	1.6µM*	-8%	1.8µM*	50	-10%
CCN(CC)Cc1cc(C(C)=O)ccc1OCC(C)C	0%	-9%	15%	0	-9%

High-throughput results as filed in PubChem.
